Experiment in all cases: protein-binding microarray (PBM); PBM: ~300 nM protein, 6 mM HEPES pH 7.8, 80 mM KCl, 0.5 mM EDTA, 0.5 mM EGTA, 6% glycerol, 35 ng/ul poly-dIdC, 1% milk, 1 h, room temperature; Ap Aiptasia and Nv Nematostella (sea anemones) / Co Capsaspora / Aq Amphimedon (sponge) / Dm Drosophila / Hu human; RHD is the Rel homology domain; high values mean tight binding
Common to all, as to details: dsDNA, one strand shown

For one assay, the target named is T1, GST-Ap-NF-kB RHD (Exaiptasia pallida (Aiptasia), UniProt A0A913YAJ5 2-422).
T1 sequence: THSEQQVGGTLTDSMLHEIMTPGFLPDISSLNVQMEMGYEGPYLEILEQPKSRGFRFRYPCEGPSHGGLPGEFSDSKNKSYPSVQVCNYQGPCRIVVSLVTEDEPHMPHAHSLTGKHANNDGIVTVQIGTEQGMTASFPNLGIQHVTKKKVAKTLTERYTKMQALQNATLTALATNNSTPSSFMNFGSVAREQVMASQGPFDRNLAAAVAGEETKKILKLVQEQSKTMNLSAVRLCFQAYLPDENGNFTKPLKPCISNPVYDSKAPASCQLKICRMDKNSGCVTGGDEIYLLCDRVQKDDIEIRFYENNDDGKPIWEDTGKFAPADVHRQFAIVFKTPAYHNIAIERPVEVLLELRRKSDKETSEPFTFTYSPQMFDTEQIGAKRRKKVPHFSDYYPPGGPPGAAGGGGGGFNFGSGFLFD

For assay [1], the target named is T2, GST-Nv-NF-kB (Cys allele) (Nematostella vectensis, UniProt E5G601 2-411).
T2 sequence: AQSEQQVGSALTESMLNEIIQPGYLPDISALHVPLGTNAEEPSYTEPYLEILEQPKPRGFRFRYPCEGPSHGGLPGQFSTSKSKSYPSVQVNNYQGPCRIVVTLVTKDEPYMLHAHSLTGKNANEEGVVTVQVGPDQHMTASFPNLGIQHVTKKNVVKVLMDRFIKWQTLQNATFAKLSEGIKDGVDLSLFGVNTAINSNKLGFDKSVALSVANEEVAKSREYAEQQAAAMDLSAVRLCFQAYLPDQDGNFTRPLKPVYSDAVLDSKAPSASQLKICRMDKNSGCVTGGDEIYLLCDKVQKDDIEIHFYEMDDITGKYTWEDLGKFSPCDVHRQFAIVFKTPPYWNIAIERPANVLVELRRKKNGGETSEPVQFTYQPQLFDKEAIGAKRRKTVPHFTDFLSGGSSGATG

Assay [2] has as its target T3, GST-Nv-NF-kB (Ser allele) (Nematostella vectensis, UniProt A7UNT2 2-411).
T3 sequence: T2 sequence with Q21R, C66S, S207N, E215Q, V217A, E225K, A268E, D399E

The next assay addresses T4, GST-Co-NF-kB (Capsaspora owczarzaki, UniProt F1ARL5 200-546).
T4 sequence: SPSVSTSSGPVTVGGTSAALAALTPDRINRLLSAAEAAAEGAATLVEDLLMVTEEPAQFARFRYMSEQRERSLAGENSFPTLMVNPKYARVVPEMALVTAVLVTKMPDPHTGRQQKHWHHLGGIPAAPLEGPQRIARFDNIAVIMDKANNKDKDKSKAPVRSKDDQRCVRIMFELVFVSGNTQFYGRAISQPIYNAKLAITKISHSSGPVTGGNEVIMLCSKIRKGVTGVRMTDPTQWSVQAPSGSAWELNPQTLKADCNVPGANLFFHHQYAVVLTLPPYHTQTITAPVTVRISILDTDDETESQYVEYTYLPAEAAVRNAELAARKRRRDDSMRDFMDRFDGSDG

For another assay, the target named is T5, GST-Dm-Relish (Drosophila melanogaster, UniProt Q94527 99-473).
T5 sequence: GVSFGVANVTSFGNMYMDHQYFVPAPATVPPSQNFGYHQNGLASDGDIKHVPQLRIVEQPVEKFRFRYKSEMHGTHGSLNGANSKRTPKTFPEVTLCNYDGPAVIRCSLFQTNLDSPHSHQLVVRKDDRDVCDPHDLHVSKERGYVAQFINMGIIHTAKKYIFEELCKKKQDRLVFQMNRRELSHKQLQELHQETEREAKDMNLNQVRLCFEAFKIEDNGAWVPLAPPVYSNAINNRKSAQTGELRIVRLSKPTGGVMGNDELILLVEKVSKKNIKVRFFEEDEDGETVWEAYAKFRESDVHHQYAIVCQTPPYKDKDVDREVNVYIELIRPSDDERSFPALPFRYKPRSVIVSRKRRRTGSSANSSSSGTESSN

A further assay concerns the target T6, GST-Aq-NF-kB (Amphimedon queenslandica, UniProt A9Y5G7 2-389).
T6 sequence: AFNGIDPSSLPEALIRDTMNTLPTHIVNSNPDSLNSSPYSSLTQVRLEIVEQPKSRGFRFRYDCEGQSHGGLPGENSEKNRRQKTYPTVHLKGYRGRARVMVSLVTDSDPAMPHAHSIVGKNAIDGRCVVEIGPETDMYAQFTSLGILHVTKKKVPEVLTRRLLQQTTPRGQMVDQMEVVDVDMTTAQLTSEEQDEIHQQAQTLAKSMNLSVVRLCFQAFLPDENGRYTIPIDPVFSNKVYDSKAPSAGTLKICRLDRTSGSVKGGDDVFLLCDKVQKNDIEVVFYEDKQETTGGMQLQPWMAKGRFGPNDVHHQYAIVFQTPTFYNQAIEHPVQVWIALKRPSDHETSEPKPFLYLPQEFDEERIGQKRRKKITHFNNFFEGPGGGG

A further assay addresses GST-Hu-p50 (Homo sapiens, UniProt P19838 7-356).

This note sets out measurements from article PMC5700166.

Numbering of substitutions follows the chain as printed.

GST-Hu-p50, sequence (P19838 7-356): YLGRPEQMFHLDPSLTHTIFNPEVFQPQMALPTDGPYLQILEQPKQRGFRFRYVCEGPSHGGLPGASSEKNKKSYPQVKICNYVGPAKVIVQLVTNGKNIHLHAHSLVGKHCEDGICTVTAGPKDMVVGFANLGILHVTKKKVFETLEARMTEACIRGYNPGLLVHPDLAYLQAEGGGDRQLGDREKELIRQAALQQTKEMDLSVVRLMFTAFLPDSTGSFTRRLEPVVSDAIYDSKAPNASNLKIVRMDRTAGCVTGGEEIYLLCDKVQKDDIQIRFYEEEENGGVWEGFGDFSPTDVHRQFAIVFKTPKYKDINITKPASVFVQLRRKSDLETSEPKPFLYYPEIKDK

On to “CCGATTAACATCAGGACAGCCCCTGATGTTAATCGGGTCTTGATTCGCTTGACGCTGCTG”, for which the binding signal with GST-Ap-NF-kB RHD was found to be 3.75 z-score; in assay [1], 5.09 z-score; in assay [2] it was 2.05 z-score; with GST-Co-NF-kB, 1.05 z-score; with GST-Dm-Relish, 2.67 z-score; in the assay with GST-Aq-NF-kB, 6.62 z-score. Also, in the assay with GST-Hu-p50, the binding signal worked out at 4.14 z-score.
As for “CCGATTAACATCACGTGATTCCCTGATGTTAATCGGGTCTTGATTCGCTTGACGCTGCTG”, the binding signal with GST-Ap-NF-kB RHD was found to be 2.22 z-score; in assay [1], 2.38 z-score; in assay [2] it was 2.58 z-score; in the assay with GST-Co-NF-kB, 1.63 z-score; with GST-Dm-Relish it was 8.61 z-score; in the assay with GST-Aq-NF-kB it was 3.33 z-score. Besides, the binding signal in the assay with GST-Hu-p50 worked out at 1.11 z-score.
In the case of “CCGATTAACATCAGGGGCGTTTATGATGTTAATCGGGTCTTGATTCGCTTGACGCTGCTG”, the binding signal with GST-Ap-NF-kB RHD came to 3.36 z-score; in assay [1] it was 3.44 z-score; in assay [2], 3.2 z-score; in the assay with GST-Co-NF-kB, 1.35 z-score; in the assay with GST-Dm-Relish, 2.1 z-score; with GST-Aq-NF-kB, 3.54 z-score. Further, the binding signal with GST-Hu-p50 was 3.71 z-score.
For the sequence “CCGATTAACATCAAGTCCCCCCATGATGTTAATCGGGTCTTGATTCGCTTGACGCTGCTG”, the binding signal worked out at 5.62 z-score with GST-Ap-NF-kB RHD; 4.07 z-score in assay [1]; 3.94 z-score in assay [2]; 6.53 z-score with GST-Co-NF-kB; 4.21 z-score with GST-Dm-Relish; 4.39 z-score with GST-Aq-NF-kB. For the same sequence, in the assay with GST-Hu-p50, the binding signal stood at 3.78 z-score.
On to “CCGATTAACATCACAAACTCCCCTGATGTTAATCGGGTCTTGATTCGCTTGACGCTGCTG”, for which the binding signal with GST-Ap-NF-kB RHD is 7.26 z-score; in assay [1], 5.84 z-score; in assay [2], 7.23 z-score; with GST-Co-NF-kB, 4.83 z-score; with GST-Dm-Relish it was 5.81 z-score; in the assay with GST-Aq-NF-kB it was 5.35 z-score. For the same sequence, the binding signal with GST-Hu-p50 is 5.66 z-score.
For “CCGATTAACATCAGGGGAAATGATGATGTTAATCGGGTCTTGATTCGCTTGACGCTGCTG”, the binding signal turned out to be 5.75 z-score with GST-Ap-NF-kB RHD; 6.87 z-score in assay [1]; 9.61 z-score in assay [2]; 7.35 z-score in the assay with GST-Co-NF-kB; 2.27 z-score in the assay with GST-Dm-Relish; 4.43 z-score with GST-Aq-NF-kB. Moreover, in the assay with GST-Hu-p50, the binding signal was 5.37 z-score.
On to “CCGATTAACATCAGGGGGGATAATGATGTTAATCGGGTCTTGATTCGCTTGACGCTGCTG”, for which the binding signal with GST-Ap-NF-kB RHD was 5.8 z-score; in assay [1], 4.93 z-score; in assay [2] it was 5.26 z-score; in the assay with GST-Co-NF-kB, 7.17 z-score; with GST-Dm-Relish, 4.67 z-score; with GST-Aq-NF-kB, 4.72 z-score. In the assay with GST-Hu-p50, this sequence gave a binding signal of 5.14 z-score.
For “CCGATTAACATCACGATTTCCCCTGATGTTAATCGGGTCTTGATTCGCTTGACGCTGCTG”, the binding signal in the assay with GST-Ap-NF-kB RHD is 7.82 z-score; in assay [1], 7.92 z-score; in assay [2], 10.8 z-score; with GST-Co-NF-kB, 8.64 z-score; with GST-Dm-Relish, 5.06 z-score; in the assay with GST-Aq-NF-kB it was 5.72 z-score. Also, in the assay with GST-Hu-p50, the binding signal was determined as 6.24 z-score.
Regarding “CCGATTAACATCAAATTATCCCCTGATGTTAATCGGGTCTTGATTCGCTTGACGCTGCTG”, the binding signal with GST-Ap-NF-kB RHD came out at 6.03 z-score; in assay [1], 6.6 z-score; in assay [2], 8.6 z-score; in the assay with GST-Co-NF-kB it was 6.1 z-score; in the assay with GST-Dm-Relish it was 3.57 z-score; in the assay with GST-Aq-NF-kB, 5.25 z-score. The binding signal with GST-Hu-p50 amounted to 5.28 z-score.
For the sequence “CCGATTAACATCAGGGGATTTACTGATGTTAATCGGGTCTTGATTCGCTTGACGCTGCTG”, the binding signal came out at 8.92 z-score with GST-Ap-NF-kB RHD; 9.25 z-score in assay [1]; 10.4 z-score in assay [2]; 3.45 z-score in the assay with GST-Co-NF-kB; 10.5 z-score with GST-Dm-Relish; 7.83 z-score with GST-Aq-NF-kB. Moreover, the binding signal with GST-Hu-p50 is 7.61 z-score.
In the case of “CCGATTAACATCACTATTCCCCCTGATGTTAATCGGGTCTTGATTCGCTTGACGCTGCTG”, the binding signal in the assay with GST-Ap-NF-kB RHD amounted to 5.37 z-score; in assay [1], 6.24 z-score; in assay [2], 7.08 z-score; in the assay with GST-Co-NF-kB, 7.68 z-score; in the assay with GST-Dm-Relish, 3.2 z-score; in the assay with GST-Aq-NF-kB it was 4.96 z-score. The sequence also gave a binding signal with GST-Hu-p50 of 5.82 z-score.
